# Laboratory results taken from PubChem BioAssay (EPA / NIEHS).
# Inconclusive results are not listed. Active and inactive are the calls of the source. Rule for the calls, unless noted: active = hit-call score of the fitted dose curve at least 0.9, where 1 is the maximum; inconclusive = response in the unintended direction; inactive = score below 0.9.
# Legend:
# [1] = biological target: human Dopamine Transporter (DAT), SLC6A3 (gene 6531) (UniProt Q01959); assay: NVS_TR_hDAT: NovaScreen (NVS) Transporter Assay for human Dopamine Transporter (DAT) (AID 2283374);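 note: activity means loss of bound radioligand signal relative to DMSO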
# Sequence of human Dopamine Transporter (DAT), SLC6A3 (gene 6531) (Q01959 whole entry, looked up): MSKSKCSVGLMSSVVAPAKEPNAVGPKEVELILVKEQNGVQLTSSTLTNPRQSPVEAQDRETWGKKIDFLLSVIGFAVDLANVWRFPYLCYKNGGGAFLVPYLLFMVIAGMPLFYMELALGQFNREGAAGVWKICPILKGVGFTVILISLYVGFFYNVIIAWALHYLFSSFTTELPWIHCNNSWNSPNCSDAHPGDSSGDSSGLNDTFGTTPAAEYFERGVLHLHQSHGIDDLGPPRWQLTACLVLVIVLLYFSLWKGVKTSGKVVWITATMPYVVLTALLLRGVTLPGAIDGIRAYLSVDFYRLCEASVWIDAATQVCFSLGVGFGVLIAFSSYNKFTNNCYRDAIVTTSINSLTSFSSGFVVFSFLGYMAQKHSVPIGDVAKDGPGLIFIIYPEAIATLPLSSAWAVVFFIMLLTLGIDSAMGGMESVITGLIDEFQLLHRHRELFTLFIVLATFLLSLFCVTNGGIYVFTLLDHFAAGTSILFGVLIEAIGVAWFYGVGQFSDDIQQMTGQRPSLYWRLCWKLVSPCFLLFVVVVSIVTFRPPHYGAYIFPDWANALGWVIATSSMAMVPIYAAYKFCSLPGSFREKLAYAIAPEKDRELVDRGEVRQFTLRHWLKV
# Outline: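 Duplicate single-point screening at 25 uM preceded concentration-series follow-up of actives. Binding was measured by competitive displacement of a radioligand from DAT protein, filter-counted by scintillation 1 h after dosing. Decrease relative to DMSO taken as activity.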
# [2] = biological target: Peroxisome proliferator-activated receptor gamma (Homo sapiens) (UniProt P37231); assay: NVS_NR_hPPARg: NovaScreen (NVS) Nuclear Receptor Binding Assay for human Peroxisome Proliferator-activated Receptor gamma (PPARg) (AID 2283370)
# Sequence of Peroxisome proliferator-activated receptor gamma (Homo sapiens) (P37231 whole entry, looked up, the tested form may be a part): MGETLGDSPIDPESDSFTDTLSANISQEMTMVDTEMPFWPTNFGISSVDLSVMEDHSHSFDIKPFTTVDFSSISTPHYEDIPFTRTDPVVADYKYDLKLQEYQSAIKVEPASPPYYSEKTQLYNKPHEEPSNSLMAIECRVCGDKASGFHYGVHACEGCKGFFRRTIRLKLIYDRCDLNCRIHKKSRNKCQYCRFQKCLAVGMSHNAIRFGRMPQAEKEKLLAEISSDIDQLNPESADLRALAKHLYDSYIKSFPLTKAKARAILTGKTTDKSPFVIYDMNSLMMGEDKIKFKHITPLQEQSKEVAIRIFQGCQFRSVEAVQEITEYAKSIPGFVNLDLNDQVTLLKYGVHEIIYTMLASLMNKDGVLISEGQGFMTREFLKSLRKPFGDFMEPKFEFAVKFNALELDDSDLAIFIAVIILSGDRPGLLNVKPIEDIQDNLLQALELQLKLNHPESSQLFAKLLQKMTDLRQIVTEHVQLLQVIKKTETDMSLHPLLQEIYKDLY
# Outline: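 Fluorescence polarization measures competitive binding to extracted PPARg in a cell-free format. Reading is taken at 2 h; activity is signal loss relative to DMSO. Screening at 25 uM in duplicate preceded confirmatory dose series.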
# [3] = biological target: Estrogen receptor beta (Homo sapiens) (UniProt Q92731); assay: OT_ER_ERbERb_1440: Odyssey Thera (OT) 24-hour HEK293T Protein-Complementation Assay for Estrogen Receptor-beta/-beta Homodimer (AID 2283380);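 note: fluorescence gain from ER beta LBD homodimer complementation read by laser scanning cytometry; scored as signal increase over DMSO baseline for both agonists and antagonists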
# Sequence of Estrogen receptor beta (Homo sapiens) (Q92731 whole entry, looked up, the tested form may be a part): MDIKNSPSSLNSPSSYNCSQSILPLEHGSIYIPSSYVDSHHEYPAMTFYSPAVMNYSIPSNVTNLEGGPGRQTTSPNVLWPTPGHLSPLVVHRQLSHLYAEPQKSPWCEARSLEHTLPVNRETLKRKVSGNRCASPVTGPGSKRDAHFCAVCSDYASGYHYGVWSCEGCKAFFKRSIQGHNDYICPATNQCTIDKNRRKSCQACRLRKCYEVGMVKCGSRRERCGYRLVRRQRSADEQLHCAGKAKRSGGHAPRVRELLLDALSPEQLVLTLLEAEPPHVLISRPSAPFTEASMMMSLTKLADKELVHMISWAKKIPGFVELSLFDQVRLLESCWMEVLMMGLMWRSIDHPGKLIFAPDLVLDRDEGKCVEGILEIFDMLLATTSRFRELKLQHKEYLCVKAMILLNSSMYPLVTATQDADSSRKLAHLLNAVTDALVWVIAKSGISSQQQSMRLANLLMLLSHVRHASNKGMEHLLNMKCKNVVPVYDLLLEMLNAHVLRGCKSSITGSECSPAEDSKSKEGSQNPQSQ
# Outline: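 Fluorescence increase, nuclear for agonists or whole-cell for antagonists, relative to DMSO vehicle, quantified by laser scanning cytometer after fixation and Draq5 staining. Readout from 24 h treatment of HEK293T cells carrying complementation-paired ER beta LBD (aa 310-547).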
# [4] = biological target: Estrogen receptor (Homo sapiens) (UniProt P03372); assay: OT_ERa_GFPERaERE_0480: Odyssey Thera (OT) 8-hour HeLa Transcription Induction Assay for Estrogen Receptor (AID 2283381; active = hit-call score of the fitted dose curve at least 0.9, where 1 is the maximum; inactive = score below 0.9)
# Sequence of Estrogen receptor (Homo sapiens) (P03372 whole entry, looked up): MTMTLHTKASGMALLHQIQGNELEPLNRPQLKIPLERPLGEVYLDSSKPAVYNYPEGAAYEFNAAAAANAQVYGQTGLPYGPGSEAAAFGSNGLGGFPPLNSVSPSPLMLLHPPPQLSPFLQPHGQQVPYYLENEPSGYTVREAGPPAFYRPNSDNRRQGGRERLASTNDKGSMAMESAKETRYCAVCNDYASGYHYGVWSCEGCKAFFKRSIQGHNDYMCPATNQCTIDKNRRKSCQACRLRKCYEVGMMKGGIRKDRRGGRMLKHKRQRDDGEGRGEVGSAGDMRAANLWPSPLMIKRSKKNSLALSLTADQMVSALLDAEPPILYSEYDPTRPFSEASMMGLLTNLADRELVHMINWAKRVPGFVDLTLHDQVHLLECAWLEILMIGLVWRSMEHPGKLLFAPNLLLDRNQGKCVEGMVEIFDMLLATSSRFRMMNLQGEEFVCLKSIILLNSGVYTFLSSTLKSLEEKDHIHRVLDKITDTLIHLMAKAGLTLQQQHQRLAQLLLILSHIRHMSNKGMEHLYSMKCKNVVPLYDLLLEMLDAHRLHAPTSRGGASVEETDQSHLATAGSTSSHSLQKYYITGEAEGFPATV
# Outline: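 Fluorescence microscopy with high-content image analysis measures ERE-driven GFP induction in HeLa cells at 8 h post-dose. Increases fitted against DMSO baseline.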
# [5] = biological target: Estrogen receptor (Homo sapiens) (UniProt P03372); assay: OT_ERa_GFPERaERE_0120: Odyssey Thera (OT) 2-hour HeLa Transcription Induction Assay for Estrogen Receptor (AID 2283382)
# Outline: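 Fluorescence-microscopy images of the GFP-ERα/ERE reporter, scored by high-content image algorithms, give the readout. HeLa exposure lasted 2 h, and only signal increase over DMSO was fitted.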
# [6] = biological target: Retinoic acid receptor RXR-alpha (Homo sapiens) (UniProt P19793); assay: OT_NURR1_NURR1RXRa_1440: Odyssey Thera (OT) 24-hour HEK293T Protein Complementation Assay for Nurr1/retinoid X receptor (RXR) (AID 2283386)
# Sequence of Retinoic acid receptor RXR-alpha (Homo sapiens) (P19793 whole entry, looked up, the tested form may be a part): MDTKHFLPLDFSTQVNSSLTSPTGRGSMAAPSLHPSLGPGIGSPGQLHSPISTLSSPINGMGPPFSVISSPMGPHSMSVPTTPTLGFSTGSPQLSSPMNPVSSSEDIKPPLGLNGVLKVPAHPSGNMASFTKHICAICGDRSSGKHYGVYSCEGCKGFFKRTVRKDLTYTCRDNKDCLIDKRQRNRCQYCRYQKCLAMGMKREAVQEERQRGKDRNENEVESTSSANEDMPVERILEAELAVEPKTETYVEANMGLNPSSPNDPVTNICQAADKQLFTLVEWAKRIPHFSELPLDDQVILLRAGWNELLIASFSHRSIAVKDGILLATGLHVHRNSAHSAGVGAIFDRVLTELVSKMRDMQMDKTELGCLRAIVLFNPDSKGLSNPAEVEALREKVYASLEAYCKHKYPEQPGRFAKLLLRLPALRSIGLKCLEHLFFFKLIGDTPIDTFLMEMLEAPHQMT
# Outline: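 Gain in fluorescence, fitted relative to DMSO, reflects Nurr1–RXRα association in HEK293T cells after 24 h dosing. Bait and prey are each linked to a reporter-protein fragment that reassembles on interaction.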
# [7] = biological target: Peroxisome proliferator-activated receptor gamma (Homo sapiens) (UniProt P37231); assay: OT_PPARg_PPARgSRC1_0480: Odyssey Thera (OT) 8-hour Protein-Complementation Assay for Peroxisome Proliferator-activated Receptor Gamma / SRC-1 Co-activator (AID 2283387);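 note: nuclear to cytoplasmic split Venus YFP fluorescence ratio reporting PPARg SRC-1 interaction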
# Outline: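 Split-YFP (IFP1/IFP2) PPARg/SRC-1 reporter, HEK293T, 37 °C, 5% CO2; 8 h compound; formaldehyde fix + Draq5; high-content imaging, N/C ratio, ≥350 cells/image, positive direction vs DMSO.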
# [8] = biological target: Peroxisome proliferator-activated receptor gamma (Homo sapiens) (UniProt P37231); assay: OT_PPARg_PPARgSRC1_1440: Odyssey Thera (OT) 24-hour Protein-Complementation Assay for Peroxisome Proliferator-activated Receptor Gamma/ SRC-1 Co-activator (AID 2283388);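 note: nuclear to cytoplasmic ratio of reconstituted Venus YFP fluorescence in fixed imaged cells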
# Outline: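 Transient HEK293T, YFP fragments 1-158/159-239 (mutant IFP1/IFP2) fused to PPARg/SRC-1; 24 h dosing; fix 4% formaldehyde, Draq5; Opera imaging 488/635 nm; N/C ratio, gain vs DMSO.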
# [9] = biological target: mouse Estrogen Receptor alpha (Era), Esr1 (gene 13982) (UniProt P19785); assay: NVS_NR_mERa: NovaScreen (NVS) Nuclear Receptor Binding Assay for mouse Estrogen Receptor alpha (Era) (AID 2283378);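 note: hit means loss of bound radioligand signal relative to DMSO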
# Sequence of mouse Estrogen Receptor alpha (Era), Esr1 (gene 13982) (P19785 whole entry, looked up): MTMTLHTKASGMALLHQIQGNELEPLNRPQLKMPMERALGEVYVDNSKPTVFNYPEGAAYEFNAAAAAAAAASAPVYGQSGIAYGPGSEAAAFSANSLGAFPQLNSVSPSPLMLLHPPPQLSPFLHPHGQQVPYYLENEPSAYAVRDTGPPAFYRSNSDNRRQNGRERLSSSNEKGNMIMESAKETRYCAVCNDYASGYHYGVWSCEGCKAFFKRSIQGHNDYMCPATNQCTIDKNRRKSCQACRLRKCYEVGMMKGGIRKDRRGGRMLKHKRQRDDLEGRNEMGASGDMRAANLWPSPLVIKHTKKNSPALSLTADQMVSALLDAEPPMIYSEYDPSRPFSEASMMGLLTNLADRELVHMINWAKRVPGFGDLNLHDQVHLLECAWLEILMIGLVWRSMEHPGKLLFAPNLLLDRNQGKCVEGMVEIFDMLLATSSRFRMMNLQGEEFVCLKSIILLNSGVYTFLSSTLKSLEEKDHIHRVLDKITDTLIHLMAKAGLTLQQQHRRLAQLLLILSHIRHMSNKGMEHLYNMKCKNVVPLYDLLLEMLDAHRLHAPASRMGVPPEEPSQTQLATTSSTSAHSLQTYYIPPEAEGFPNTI
# Outline: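 Test chemicals competed against a specific radioligand for binding to cell-free mouse Era. Duplicate wells at 25 uM were read 18 hours later by filter-based radiodetection, with loss of signal against DMSO scored as activity.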
# [10] = biological target: Bile acid receptor (Homo sapiens) (UniProt Q96RI1); assay: OT_FXR_FXRSRC1_1440: Odyssey Thera (OT) 24-hour HEK293T Protein-Complementation Assay for Farnesoid X receptor/SRC-1 Co-activator (AID 2283384)
# Sequence of Bile acid receptor (Homo sapiens) (Q96RI1 whole entry, looked up, the tested form may be a part): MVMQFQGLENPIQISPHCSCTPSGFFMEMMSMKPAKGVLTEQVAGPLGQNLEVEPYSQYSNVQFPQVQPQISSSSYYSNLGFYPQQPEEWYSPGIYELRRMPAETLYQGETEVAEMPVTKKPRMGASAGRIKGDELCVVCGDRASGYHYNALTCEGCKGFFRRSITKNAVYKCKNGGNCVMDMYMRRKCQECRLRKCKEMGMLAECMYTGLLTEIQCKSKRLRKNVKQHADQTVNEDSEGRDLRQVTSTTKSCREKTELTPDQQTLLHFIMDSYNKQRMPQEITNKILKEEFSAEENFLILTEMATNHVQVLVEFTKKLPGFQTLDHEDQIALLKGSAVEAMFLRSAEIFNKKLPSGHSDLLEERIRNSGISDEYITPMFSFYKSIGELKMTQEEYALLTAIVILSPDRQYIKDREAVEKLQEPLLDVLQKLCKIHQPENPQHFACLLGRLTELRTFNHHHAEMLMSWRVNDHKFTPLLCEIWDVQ
# Outline: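 Protein-fragment complementation: FXR and SRC-1 fused to reporter fragments that reassemble on interaction, read by fluorescence intensity. Human HEK293T cells measured 24 h post-dose; positive-direction fit versus DMSO.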
# [11] = system: guinea pig Dopamine Transporter (DAT), gene 100714898; assay: NVS_TR_gDAT: NovaScreen (NVS) Transporter Assay for guinea pig Dopamine Transporter (DAT) (AID 2283369);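 note: active compounds lower bound radioligand signal relative to DMSO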
# Outline: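 Test chemicals were incubated 2 h with guinea pig striatal membranes and a radioligand; bound label was separated by filtration and counted. Screening ran at 25 uM, followed by concentration-response testing to a 50 uM maximum.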
# [12] = biological target: human Norepinephrine Transporter (NET), SLC6A2 (gene 6530) (UniProt P23975); assay: NVS_TR_hNET: NovaScreen (NVS) Transporter Assay for human Norepinephrine Transporter (NET) (AID 2283377);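 note: cell-free membrane protein extracted from CHO cells expressing human NET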
# Outline: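 Single-concentration duplicate screen at 25 uM, then concentration-response for actives; displacement of specific radioligand from human NET in CHO membrane extracts, filter-based scintillation detection at 1 h relative to DMSO.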
# [13] = biological target: Agonist Androgen Response Element (ARE), AR (gene 367) (UniProt P10275); assay: OT_AR_ARELUC_AG_1440: Odyssey Thera (OT) 24-hour CHO-K1 Luciferase Assay for Agonist Androgen Response Element (ARE) (AID 2283379)
# Outline: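 Readout: luciferase bioluminescence from CHO-K1 ARE-luc cells, measured 24 h post-dosing; agonism = increased mean luminescence vs DMSO controls, fitted in positive direction.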
# [14] = biological target: Retinoic acid receptor RXR-alpha (Homo sapiens) (UniProt P19793); assay: OT_NURR1_NURR1RXRa_0480: Odyssey Thera (OT) 8-hour HEK293T Protein Complementation Assay for Nurr1/retinoid X receptor (RXR) (AID 2283385)
# Outline: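 Interaction of Nurr1 with RXRα read as reconstituted reporter fluorescence in a HEK293T fragment-complementation system, 8 h post-treatment; increase over DMSO baseline analysed.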
# [15] = biological target: rat Serotonin Transporter (SERT), Slc6a4 (gene 25553) (UniProt P31652); assay: NVS_TR_rSERT: NovaScreen (NVS) Transporter Assay for rat Serotonin Transporter (SERT) (AID 2283375)
# Sequence of rat Serotonin Transporter (SERT), Slc6a4 (gene 25553) (P31652 whole entry, looked up): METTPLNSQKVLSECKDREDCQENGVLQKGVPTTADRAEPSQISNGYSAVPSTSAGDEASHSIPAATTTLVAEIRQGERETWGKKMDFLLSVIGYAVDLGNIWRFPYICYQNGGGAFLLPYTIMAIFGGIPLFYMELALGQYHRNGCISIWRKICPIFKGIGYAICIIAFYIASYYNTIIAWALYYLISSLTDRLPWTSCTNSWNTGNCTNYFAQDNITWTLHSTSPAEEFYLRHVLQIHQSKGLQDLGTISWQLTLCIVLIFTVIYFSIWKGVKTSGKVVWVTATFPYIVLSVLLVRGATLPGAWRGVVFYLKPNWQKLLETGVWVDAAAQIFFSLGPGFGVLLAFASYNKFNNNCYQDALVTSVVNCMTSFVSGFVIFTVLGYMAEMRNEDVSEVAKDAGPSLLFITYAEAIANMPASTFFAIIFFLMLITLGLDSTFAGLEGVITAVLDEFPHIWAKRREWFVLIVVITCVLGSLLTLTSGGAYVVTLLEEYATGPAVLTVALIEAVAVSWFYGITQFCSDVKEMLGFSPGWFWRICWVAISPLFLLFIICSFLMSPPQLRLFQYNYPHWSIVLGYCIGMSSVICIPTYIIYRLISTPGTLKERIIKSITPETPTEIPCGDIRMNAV
# Outline: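 Steps: rat forebrain membranes dosed with chemical (25 uM duplicate primary; concentration series for actives); 1 h incubation; labelled ligand bound, filtered, counted by scintillation. Activity scored as signal loss vs DMSO.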
smiles,measurement,setting,value
CCC(=O)OCC=Cc1ccccc1,AC50,[1],29.2 µM (active)
CNC(=C[N+](=O)[O-])NCCSCc1ccc(CN(C)C)o1,outcome,[2],inactive
same,outcome,[3],inactive
same,outcome,[4],inactive
same,outcome,[5],inactive
same,outcome,[6],inactive
same,outcome,[7],inactive
same,outcome,[8],inactive
O=C(O)CS,outcome,[2],inactive
same,outcome,[3],inactive
same,outcome,[4],inactive
same,outcome,[5],inactive
same,outcome,[6],inactive
same,outcome,[7],inactive
same,outcome,[8],inactive
CCC(C)(C)c1cc(O)c(C(C)(C)CC)cc1O,outcome,[9],inactive
CC(C)(C)C1CCC(O)CC1 (stereo unspecified),outcome,[2],inactive
same,outcome,[4],inactive
same,outcome,[5],inactive
same,outcome,[6],inactive
CC12CCC(C1)C(C)(C)C2O (stereo unspecified),outcome,[9],inactive
same,outcome,[3],inactive
same,outcome,[4],inactive
same,outcome,[5],inactive
same,outcome,[10],inactive
same,outcome,[6],inactive
same,outcome,[7],inactive
same,outcome,[8],inactive
CC(=O)C1C(=O)C=C(C)OC1=O (stereo unspecified),outcome,[9],inactive
same,outcome,[3],inactive
same,outcome,[4],inactive
same,outcome,[5],inactive
same,outcome,[10],inactive
same,outcome,[6],inactive
same,outcome,[7],inactive
same,outcome,[8],inactive
CC(C)(O)CCc1ccccc1,AC50,[11],25 µM (active)
same,outcome,[1],inactive
CC(=O)Nc1cc(S(=O)(=O)O)cc2cc(S(=O)(=O)O)c(N=Nc3ccccc3)c(O)c12,outcome,[2],inactive
same,outcome,[3],inactive
same,outcome,[4],inactive
same,outcome,[5],inactive
same,outcome,[6],inactive
same,outcome,[7],inactive
same,outcome,[8],inactive
O=S1(=O)CC(Cl)(Cl)C(Cl)(Cl)C1,outcome,[9],inactive
O=C(O)c1ccccc1O,outcome,[2],inactive
same,outcome,[4],inactive
same,outcome,[5],inactive
same,outcome,[6],inactive
same,outcome,[7],inactive
same,outcome,[8],inactive
C=C(C)C(N)=O,outcome,[12],inactive
same,outcome,[4],inactive
same,outcome,[5],inactive
same,outcome,[6],inactive
same,outcome,[7],inactive
same,outcome,[8],inactive
CCCCCCCCOS(=O)(=O)O,outcome,[2],inactive
same,outcome,[3],inactive
same,outcome,[4],inactive
same,outcome,[5],inactive
same,outcome,[10],inactive
same,outcome,[7],inactive
same,outcome,[8],inactive
CC1=CCC(C(C)(C)O)CC1 (stereo unspecified),outcome,[2],inactive
same,outcome,[13],inactive
same,outcome,[4],inactive
same,outcome,[5],inactive
same,outcome,[10],inactive
same,outcome,[14],inactive
same,outcome,[6],inactive
same,outcome,[7],inactive
same,outcome,[8],inactive
CC/C=C\CCOC(C)OCC (stereo unspecified),outcome,[9],inactive
NC(=O)c1cccnc1,outcome,[2],inactive
same,outcome,[3],inactive
same,outcome,[4],inactive
same,outcome,[5],inactive
same,outcome,[10],inactive
same,AC50,[6],82.4 µM (active)
same,outcome,[7],inactive
same,outcome,[8],inactive
C=C(C)C(=O)OCCC(C)OC(=O)C(=C)C (stereo unspecified),AC50,[2],20.1 µM (active)
same,outcome,[4],inactive
same,outcome,[5],inactive
same,outcome,[6],inactive
same,outcome,[7],inactive
same,outcome,[8],inactive
CC(C)Cc1ccccc1,outcome,[15],inactive
CN(C)CCC=C1c2ccccc2CCc2ccccc21,outcome,[9],inactive
